WT yeast gro inh: growth inhibition of WT yeast, mitochondrial fusion screen; inhibition, % at 10 µM; 190,000 tested, 2.1% active; AID 1362; mitochondrial fusion phenotypic screen, WT strain; in the data active means inhibition above about 58%; tested in S. cerevisiae
bCat KO growth: beta-catenin-lacking colon tumor cell growth suppression; HCT116 beta-catenin knockout viability, CellTiter-Glo, 60 h; stronger effect = lower value; viability, % at 10 µM; 140,000 tested, 1.5% active;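 active means viability at or under a set limit, the compound median less 4 SD, cut at about 6% in these data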;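 further: 0% = Hyamine 1622 control at 20 µM and 100% = untreated cell control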
DAT uptake mod: human DAT dopamine uptake with cocaine, either direction; B-score at 10 µM; 110,000 tested, 1.3% active; LLC-PK1 hDAT cells, [14C]-dopamine uptake with cocaine IC80; actives deviate in either direction; Q01959;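 active means Z score or B-score, a plate-position-corrected score, falls beyond the plate's 99.7% confidence bounds, in either direction; inactive means both scores lie inside the 99.7% bounds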;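 further: scored against the spread of the other compound wells on the same plate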
Target sequence (Q01959 whole entry, looked up): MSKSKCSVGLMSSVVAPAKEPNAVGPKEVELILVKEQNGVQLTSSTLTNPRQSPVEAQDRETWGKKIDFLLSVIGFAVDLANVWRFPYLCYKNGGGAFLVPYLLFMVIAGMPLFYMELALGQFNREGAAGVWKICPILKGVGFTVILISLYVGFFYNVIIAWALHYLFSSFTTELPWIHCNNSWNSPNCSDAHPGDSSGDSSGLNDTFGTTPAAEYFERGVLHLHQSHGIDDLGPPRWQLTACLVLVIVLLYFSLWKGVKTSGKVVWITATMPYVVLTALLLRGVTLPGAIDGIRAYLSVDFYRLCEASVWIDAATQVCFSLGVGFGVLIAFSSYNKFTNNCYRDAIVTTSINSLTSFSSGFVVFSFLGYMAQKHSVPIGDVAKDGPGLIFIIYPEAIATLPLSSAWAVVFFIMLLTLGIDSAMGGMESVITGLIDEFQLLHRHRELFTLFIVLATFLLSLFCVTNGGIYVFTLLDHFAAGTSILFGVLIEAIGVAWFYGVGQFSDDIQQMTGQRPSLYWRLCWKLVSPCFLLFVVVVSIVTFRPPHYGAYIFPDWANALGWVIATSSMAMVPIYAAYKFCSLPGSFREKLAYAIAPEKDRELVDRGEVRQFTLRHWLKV
PTEN del growth: PTEN-deleted cell growth suppression | viability, % at 10 µM | 140,000 tested, 1.2% active | HCT116 PTEN-null viability, CellTiter-Glo, 60 h; stronger effect = lower value;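 active means viability at or below a set limit, 4 SD under the median of all tested compounds, cut at about 3.7% in these data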;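 further: PTEN knockout HCT116 line with beta catenin targeted HCT116 as companion control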
* hit, by the source's call; · = no result shown. Only some compounds are listed: those with a hit (about 3.6% of all), similar ones and a draw of the others.

SMILES | WT yeast gro inh | bCat KO growth | DAT uptake mod | PTEN del growth
C=CC[N+]1(C)C2CCC1CC(O)C2 (stereo not given) | -5.3 | · | · | ·
c1ccc(-c2[nH]c[n+](CC3CO3)c2-c2ccccc2)cc1 (stereo not given) | -7.4 | 82.4 | · | 87.6
CCCC/C(C)=C/[C@@H](NP(=O)(c1ccccc1)c1ccccc1)c1ccccc1 | 91.3* | 61.0 | 0.0931 | 63.7
O=C(NC1CN2CCC1CC2)c1cc(Cl)c([N+](=O)[O-])c2nc[nH]c12 (stereo not given) | -2.7 | 0.8* | · | 0.6*
COC(=O)C1=C(c2ccccc2)C[C@@H]2CC[C@H]1N2C(=O)NCCS(C)=O (stereo not given in full) | · | · | -0.201 | ·
O=C(Nc1ccc(OC(=O)N2CCCCC2)cc1)N1CCOCC1 | 0.7 | · | · | ·
CCCC(=O)Nc1ccc(N2CCN(CC)CC2)c(Cl)c1 | 2.3 | 106.6 | 0.206 | 102.3
O=C(Oc1c(Cl)cc(Cl)c2ccccc12)N1CCCCC1 | 73.3* | 83.0 | 0.336 | 81.0
CCC(=Nc1ccc(OC)cc1OC)c1c(O)n(C2CCCCC2)c(=O)[nH]c1=O | 68.4* | 95.5 | 1.41 | 81.5
CCCCn1c(=O)c(C(=O)Nc2ccccc2)c(O)c2ccccc21 | 33.7 | · | · | ·
COc1cccc2c1O[C@H]1C(=O)CC[C@H]3CN(C)CCC231 (stereo not given in full) | · | · | -2.16 | ·
CCCCCP(=O)(O)c1ccccc1 | 9.6 | 108.0 | -0.854 | 109.5
COC(=O)C1=C(c2cc3ccccc3o2)C[C@@H]2CC[C@H]1N2C(=O)NCCCOC(C)C | · | · | 0.063 | ·
CCCCN1C(=O)NC(=O)C2(Cc3c(nc4c(C)cccn4c3=O)N3CCc4ccccc4C32)C1=O (stereo not given) | 72.0* | 66.3 | · | 64.5
NC(=O)c1cn(C2OC(CO)C(O)C2O)c2ncnc(N)c12 (stereo not given) | 14.3 | 2.7* | 0.129 | 3.0*
CCC(C)N1C(=O)NC(=O)C2(Cc3cc(C)ccc3N(C)C2)C1=O (stereo not given) | -14.1 | 97.6 | 0.0256 | 101.2
CCCCC/C=C\C/C=C\C/C=C\C/C=C\CCCC(=O)Nc1ccc(O)cc1 | 75.7* | · | 0.0215 | ·
C/C(=N\N1CCCCC1c1cccnc1)c1c(O)n(C2CCCCC2)c(=S)[nH]c1=O (stereo not given) | 73.8* | 56.2 | · | 46.6
O=C(Nc1ccc(F)cc1)N1CC2CC(C1)c1cccc(=O)n1C2 (stereo not given) | 72.9* | 91.7 | -1.14 | 97.7
CCCCc1nc2ccccc2c(=O)n1-c1ccccc1[N+](=O)[O-] | 8.0 | 91.7 | -0.176 | 88.7
CCNC(=O)NC(=O)C(C)OC(=O)c1c(C)nn(Cc2ccccc2Cl)c1Cl (stereo not given) | 5.3 | 78.1 | · | 89.0
CCCCCCn1c(=O)c(C(=O)Nc2ccncc2)c(O)c2ccccc21 | 24.0 | · | · | ·
CCC(=NCCO)c1c(O)n(-c2ccc(Cl)cc2)c(=O)[nH]c1=O | -17.3 | 92.1 | 0.000608 | 107.4
CCNC(=O)[C@H]1O[C@@H](n2cnc3c(N)ncnc32)[C@H](O)[C@@H]1O | -1.9 | · | 0.0328 | ·
Cc1nc2ccccc2c(=O)n1-c1cc(F)ccc1F | -4.4 | · | · | ·
SMILES | WT yeast gro inh | bCat KO growth | DAT uptake mod | PTEN del growth
CCCCCCn1c(=O)c(C(=O)Nc2nnc(C)s2)c(O)c2ccccc21 | 36.4 | · | · | ·
COc1ccc(N2C(=O)NC(=O)C(CCc3ccncc3)(CCc3ccncc3)C2=O)cc1 | -12.1 | 92.0 | 1.12 | 93.2
CCCCc1nc2ccccc2c(=O)n1-c1ccc(Cl)cc1[N+](=O)[O-] | 64.2* | 83.9 | -1.04 | 88.2
Cc1cccc(OP(=O)(Nc2cccnc2)Oc2cccc(C)c2)c1 | 13.0 | 90.2 | · | 85.2
CCCCCCCSc1cc(OC)c(CCN(C)C)cc1OC | 14.1 | 1.2* | 0.0347 | 1.3*
COc1ccc(Cl)cc1C(=O)C1CCCN(Cc2cnc(C)s2)C1 (stereo not given) | 5.4 | · | · | ·
COC(=O)C1=C(c2cccc(OC)c2OC)C[C@@H]2CC[C@H]1N2C(=O)N1CCC(C)CC1 | · | · | 0.129 | ·
CCn1nc(-c2ccccc2)nc2c(=O)n(C)c(=O)nc1-2 | 89.8 | 0.7* | -0.0185 | 1.4*
CN1/C(=C\C=C\C2=[N+](C)c3ccc4ccccc4c3C2(C)C)C(C)(C)c2ccccc21 | 16.5 | 0.4* | -0.0452 | 0.1*
Cc1nc2c(=O)n(C)c(=O)nc-2n(C)n1 | 9.7 | 1.5* | · | 1.5*
CNc1cc(Cl)c2nonc2c1[N+](=O)[O-] | 54.4 | · | · | ·
COC(=O)C1=C(c2cccc(OC)c2OC)C[C@@H]2CC[C@H]1N2C(=O)NCc1cccc2ccccc12 | · | · | -0.0499 | ·
Cc1ccc2nc3c(cc2c1)CC1(C(=O)N(C)C(=O)N(C)C1=O)C1CCCCN31 (stereo not given) | -4.8 | 85.3 | 2.94* | 97.1
O=c1[nH]c(=O)n(-c2ccccc2F)c(O)c1C=NCCC1=CCCCC1 | 15.0 | · | · | ·
CCC(=O)Nc1ccc(N2CCN(CC)CC2)c(Cl)c1 | 70.2* | 98.4 | · | 108.0
CCCCn1c(=O)c(C(=O)Nc2ccccc2S(N)(=O)=O)c(O)c2ccccc21 | 66.6* | 77.1 | 1.74 | 70.6
CCCCCCCCCOc1ccc2[nH]cc(CCN)c2c1 | 97.2* | · | 2.05 | ·
COc1ccc2[nH]cc(CCN)c2c1 | -12.7 | 92.4 | -0.32 | 94.6
O=c1c2ccccc2nc(N2CCCC2)n1-c1ccccc1 | -12.8 | 85.4 | -0.901 | 100.9
CCCCCn1c(=O)c(C(=O)Nc2ccccc2S(N)(=O)=O)c(O)c2ccccc21 | 76.6* | · | · | ·
CCCCn1c(O)c(/C(CC)=N/N2CCCCC2c2cccnc2)c(=O)[nH]c1=S (stereo not given) | 58.6* | 58.6 | · | 57.5
CN1/C(=C\C=Nc2ccccc2)C(C)(C)c2ccccc21 | -8.0 | 69.4 | 0.258 | 55.8
Cc1cccc(OP(=O)(Nc2ccc(F)cc2)Oc2cccc(C)c2)c1 | 61.0* | · | · | ·
CCCCn1c(=O)c(C(=O)Nc2nnc(C(C)C)s2)c(O)c2ccccc21 | 69.1* | · | · | ·
CC[n+]1c(SC)ccc2cc(OC)ccc21 | 70.9* | 96.6 | · | 94.7
SMILES | WT yeast gro inh | bCat KO growth | DAT uptake mod | PTEN del growth
CC1(C)C[C@H]2C=C(C=O)[C@]3(C=O)C[C@]3(C)[C@H]2C1 | 80.1 | 2.0* | -0.53 | 1.8*
CCN(CC)c1ccc(N=Cc2c(O)n(-c3cc(OC)ccc3OC)c(=O)[nH]c2=O)cc1 | 3.2 | 3.0* | 2.18 | 24.1
CCN(CC)c1ccc(N=Cc2c(O)n(CCc3ccc(OC)c(OC)c3)c(=O)[nH]c2=O)cc1 | 34.0 | 2.7* | · | 14.8
Cc1cccc(OP(=O)(NCc2ccccc2)Oc2cccc(C)c2)c1 | 68.6* | 57.8 | · | 52.5
O=P(c1ccccc1)(c1ccccc1)N1CCCCC1 | -8.1 | 95.5 | 0.267 | 89.1
C=C1C(=O)[C@@]23C[C@H]4[C@@H]5[C@@]6(C)CCC[C@@]57[C@@H]2[C@@H](O)[C@@H]1C[C@H]3[C@H]7N4C6 | · | · | -0.241 | ·
COc1ccc(-c2nc3ccccc3c(=O)n2-c2ccc(OC)cc2)cc1 | -27.6 | · | · | ·
CCC1(c2ccc(N)cc2)CCC(=O)NC1=O (stereo not given) | · | · | -0.796 | ·
O=C(Nc1ccc(Br)cc1)c1nn(C23CC4CC(CC(C4)C2)C3)cc1Br | 8.8 | 71.8 | 3.02* | 82.9
O=c1c2ccccc2[se]n1-c1ccccc1 | 96.6* | 39.2 | 0.0611 | 48.8
CCCCCn1c(=O)c(C(=O)Nc2nc(CC(=O)OCC)cs2)c(O)c2ccccc21 | -16.9 | · | · | ·
